From PubChem BioAssay
Active and inactive are the calls of the source.

Tests used:
[1] = tested on: Human papillomavirus type 1a protein E7 (residues 44-93); assay: HPV1a E7 fragment binders on microarrays, primary screen, biochemical, small-molecule microarray, residues 44-93, 635 nm fluorescence (AID 1108); details: small-molecule microarray binding, fluorescence 635 nm; higher = more signal;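 further: E7 fragment applied at 1 µg/mL in TBST for 1 h at 4 C; score combines spot fluorescence with its signal to noise ratio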
[2] = modulators of HCV replicon luciferase signal, primary screen, HCV replication inhibitor project, Huh7 cells, luciferase reporter (AID 1109); details: 48 h, higher = more signal;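 further: huh7 hepatoma cells harbouring a luciferase neomycin HCV replicon reporter; luciferase luminescence as measure of HCV replicon replication; test concentration not given here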
[3] = target: Left-right determination factor 2 (Homo sapiens) (UniProt O00292); assay: LEFTY2 binders on small-molecule microarrays, primary screen, biochemical, small-molecule microarray, 635 nm fluorescence scan (AID 1110); details: LEFTY2 binding, higher = more signal
[4] = target: Calmodulin-1 (Homo sapiens) (UniProt P0DP23); assay: CALM1 binders on microarrays, EGTA buffer, profiling panel, biochemical, small-molecule microarray, Cy5-labelled CALM1 (AID 1111); details: Cy5-CALM1 binding fluorescence, higher = more signal;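 further: labelled calmodulin applied in Tris saline Tween buffer holding calcium plus EGTA and DTT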
[5] = target: Calmodulin-1 (Homo sapiens) (UniProt P0DP23); assay: calcium-bound CALM1 binders on microarrays, profiling panel, artefact control for SMM control-protein annotation, biochemical, small-molecule microarray, Cy5-labelled CALM1, plus calcium (AID 1112); details: Cy5-CALM1 binding fluorescence, higher = more signal;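 further: score merges spot fluorescence with signal to noise from triplicate slides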
[6] = small-molecule microarray binders of probe aWnt5a, primary screen, biochemical, biotinylated probe, 635/667 nm fluorescence (AID 1113); details: higher = more signal;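 further: score merges 667 nm fluorescence intensity with signal-to-noise per printed feature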
[7] = small-molecule microarray binders of probe aShh, primary screen, biochemical, biotinylated probe, 635/667 nm fluorescence (AID 1114); details: higher = more signal;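 further: probe is biotin-labelled aShh protein from a stem cell growth factor screen; measures binding of labelled protein to compounds printed on the slide; score merges feature fluorescence at 667 nm with signal-to-noise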
[8] = small-molecule microarray binders of probe aNog, primary screen, biochemical, biotinylated probe, 635/667 nm fluorescence (AID 1115); details: higher = more signal;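 further: probe is biotinylated aNog protein used at 0.15 µg/mL for 1 h at 4 C; z-score combines 667 nm fluorescence of each spot with its signal to noise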
[9] = target: Torsin-1A-interacting protein 1 (Homo sapiens) (UniProt Q5JTV8); assay: LAP1 binders from COS7 cell lysate, primary screen, small-molecule microarray, 635/667 nm fluorescence (AID 1116); details: COS7-hLAP1 lysate binding, 635 nm fluorescence, higher = more signal
[10] = target: Alpha-bungarotoxin (Bungarus multicinctus) (UniProt P60615); assay: alpha-bungarotoxin binders on microarray, profiling panel, artefact control for SMM control protein annotation, biochemical, small-molecule microarray, Alexa647 label, 635/667 nm fluorescence (AID 1117); details: alpha-BTX-A647 binding fluorescence, higher = more signal
[11] = target: Albumin (Bos taurus) (UniProt P02769); assay: bovine serum albumin binders on microarray, profiling panel, artefact control for SMM control protein annotation, biochemical, small-molecule microarray, Alexa647 label, 635/667 nm fluorescence (AID 1118); details: BSA-A647 binding, fluorescence 635 nm, higher = more signal;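 further: score merges 667 nm emission intensity and signal-to-noise per printed compound spot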
[12] = small-molecule microarray binders of probe aXIP, primary screen, biochemical, NeuroSMM set, 635/667 nm fluorescence (AID 1119); details: higher = more signal, called active from +8 up or from −8 down;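 further: probe is the protein aXip251-270 applied at 1 µg/mL to compound-printed slides; binding of probe to printed compounds measured as 667 nm fluorescence plus signal to noise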
[13] = small-molecule binders of probe aNOTCH3, primary screen, biochemical, small-molecule microarray, 635/667 nm fluorescence (AID 1120); details: higher = more signal;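 further: probe is a biotin-tagged antibody raised against NOTCH3 rather than NOTCH3 protein; score merges spot fluorescence near 667 nm with spot signal to noise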
[14] = small-molecule binders of probe aNOTCH2, primary screen, biochemical, small-molecule microarray, 635/667 nm fluorescence (AID 1121); details: higher = more signal;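 further: score merges feature fluorescence read at 667 nm with its signal to noise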
[15] = target: Carbonic anhydrase 2 (Homo sapiens) (UniProt P00918); assay: CAII small-molecule binders, profiling panel, biochemical, small-molecule microarray, Alexa647-labelled CAII (AID 1122); details: CAII-A647 binding fluorescence, higher = more signal
[16] = COS7 lysate on small-molecule microarray, probe aHis, 635 nm (AID 1123); details: COS7 cell lysate, fluorescence, higher = more signal;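 further: z-score combines 667nm fluorescence intensity with signal-to-noise per printed compound spot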
[17] = compound binding in COS7 lysate, probe aLAP1, primary screen, cell lysate, small-molecule microarray (AID 1124); details: probe aLAP1, fluorescence, higher = more signal;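 further: lysate comes from COS7 cells expressing LAP1 and is applied at 0.3 µg/mL; score merges spot fluorescence near 667 nm with signal-to-noise over triplicate slides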
[18] = tested on: Sam68 (KHDRBS1); assay: Sam68 small-molecule binders, primary screen, biochemical, small-molecule microarray, 635 nm fluorescence (AID 1125); details: small-molecule microarray binding, higher = more signal;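 further: score merges 667 nm channel intensity with signal to noise over triplicate slides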
[19] = tested on: Chordin-like protein 2 (CHRDL2); assay: CHRDL2 small-molecule binders, primary screen, biochemical, small-molecule microarray, 635 nm fluorescence (AID 1126); details: small-molecule microarray binding, fluorescence 635 nm; higher = more signal;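 further: printed compound slides probed with Chrdl2 protein at 4 µg/mL for 1 h at 4 C; score merges 667 nm emission intensity with signal to noise over three replicate slides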
[20] = target: Concanavalin-A (Canavalia ensiformis) (UniProt P02866); assay: ConA small-molecule binders, primary screen, artefact control for SMM control protein annotation, biochemical, small-molecule microarray, Alexa647 label, 635 nm (AID 1127); details: ConA-A647 binding fluorescence, higher = more signal;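 further: z combines 667 nm emission intensity with signal-to-noise across three replicate slides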
Chain of Concanavalin-A (Canavalia ensiformis) (P02866 whole entry, looked up): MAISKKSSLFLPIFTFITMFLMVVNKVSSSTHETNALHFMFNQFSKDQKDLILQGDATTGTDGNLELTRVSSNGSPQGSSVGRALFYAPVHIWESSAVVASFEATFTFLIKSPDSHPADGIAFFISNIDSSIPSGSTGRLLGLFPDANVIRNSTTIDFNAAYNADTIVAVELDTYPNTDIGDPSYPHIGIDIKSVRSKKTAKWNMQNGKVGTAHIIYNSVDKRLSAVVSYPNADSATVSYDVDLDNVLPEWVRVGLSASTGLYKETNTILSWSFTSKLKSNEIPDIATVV

Chain of Torsin-1A-interacting protein 1 (Homo sapiens) (Q5JTV8 whole entry, looked up): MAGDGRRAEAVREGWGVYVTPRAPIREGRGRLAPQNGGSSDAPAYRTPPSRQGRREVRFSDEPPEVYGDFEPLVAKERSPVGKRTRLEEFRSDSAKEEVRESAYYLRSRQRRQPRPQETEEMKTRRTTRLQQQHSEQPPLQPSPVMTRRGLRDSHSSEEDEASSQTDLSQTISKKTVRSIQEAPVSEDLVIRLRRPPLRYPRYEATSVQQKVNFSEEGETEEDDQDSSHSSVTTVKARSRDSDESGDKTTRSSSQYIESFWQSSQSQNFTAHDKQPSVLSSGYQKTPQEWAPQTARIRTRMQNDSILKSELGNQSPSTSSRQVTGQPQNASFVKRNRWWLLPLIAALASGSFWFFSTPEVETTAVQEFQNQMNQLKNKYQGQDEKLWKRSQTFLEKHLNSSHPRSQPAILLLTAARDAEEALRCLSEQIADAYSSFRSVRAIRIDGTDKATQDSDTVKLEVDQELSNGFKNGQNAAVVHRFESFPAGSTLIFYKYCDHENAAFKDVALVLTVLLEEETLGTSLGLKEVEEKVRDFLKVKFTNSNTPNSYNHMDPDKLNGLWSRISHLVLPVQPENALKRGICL
Chain of Left-right determination factor 2 (Homo sapiens) (O00292 whole entry, looked up): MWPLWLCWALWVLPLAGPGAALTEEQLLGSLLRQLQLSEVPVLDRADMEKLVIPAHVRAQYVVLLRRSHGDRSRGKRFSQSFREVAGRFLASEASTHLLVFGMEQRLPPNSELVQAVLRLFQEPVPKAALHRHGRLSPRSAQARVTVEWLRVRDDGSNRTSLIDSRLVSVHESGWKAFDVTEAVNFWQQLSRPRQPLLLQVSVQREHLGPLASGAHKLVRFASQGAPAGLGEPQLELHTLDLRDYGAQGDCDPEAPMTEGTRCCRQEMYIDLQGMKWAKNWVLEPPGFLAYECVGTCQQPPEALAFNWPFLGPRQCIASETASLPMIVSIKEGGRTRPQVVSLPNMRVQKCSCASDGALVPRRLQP
Chain of Albumin (Bos taurus) (P02769 whole entry, looked up): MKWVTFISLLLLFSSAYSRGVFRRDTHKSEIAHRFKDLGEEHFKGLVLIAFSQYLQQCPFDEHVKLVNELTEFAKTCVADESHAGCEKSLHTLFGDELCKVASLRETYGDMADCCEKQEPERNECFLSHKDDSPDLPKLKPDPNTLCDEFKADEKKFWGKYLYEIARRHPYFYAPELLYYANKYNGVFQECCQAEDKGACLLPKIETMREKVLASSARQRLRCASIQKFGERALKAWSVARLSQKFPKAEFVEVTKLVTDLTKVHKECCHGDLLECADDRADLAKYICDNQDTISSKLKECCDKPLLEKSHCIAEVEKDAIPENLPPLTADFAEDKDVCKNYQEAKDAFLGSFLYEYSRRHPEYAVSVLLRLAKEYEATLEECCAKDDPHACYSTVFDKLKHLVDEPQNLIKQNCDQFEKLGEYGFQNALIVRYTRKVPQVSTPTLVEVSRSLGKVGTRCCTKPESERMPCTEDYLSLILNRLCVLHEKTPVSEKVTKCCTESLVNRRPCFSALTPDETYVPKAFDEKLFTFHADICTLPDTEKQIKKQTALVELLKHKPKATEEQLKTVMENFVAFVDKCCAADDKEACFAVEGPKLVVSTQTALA
Chain of Alpha-bungarotoxin (Bungarus multicinctus) (P60615 whole entry, looked up): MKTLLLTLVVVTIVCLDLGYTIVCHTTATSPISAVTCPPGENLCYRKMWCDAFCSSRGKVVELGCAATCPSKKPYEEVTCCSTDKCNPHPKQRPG

SMILES | composite z-score [1] | z-score [2] | composite z-score [3] | composite z-score [4] | composite z-score [5] | composite z-score [6] | composite z-score [7] | composite z-score [8] | composite z-score [9] | composite z-score [10] | composite z-score [11] | composite Z-score [12] | composite z-score [13] | composite z-score [14] | composite z-score [15] | composite z-score [16] | composite z-score [17] | composite z-score [18] | composite z-score [19] | composite z-score [20]
COc1ccc([Si](C)(C)[C@H]2[C@H](CC(=O)N3Cc4ccccc4C[C@H]3CO)O[C@@]3(C(=O)N(C)c4ccccc43)[C@@H]2C)cc1 | 1.42 | -4.34 | 0.77 | 0.125 | -1.29 | -0.124 | -0.0146 | -0.299 | 0.712 | 2.48 | 0.656 | 0.673 (inactive) | 0.163 | -0.11 | 0.686 | 1.89 | 0.941 | 1.28 | 1.37 | 1.01
CC1CC/C=C\[C@H]2OC34C=CCN(c5ccc(Cl)cc5)C(=O)[C@H]3N(CCCCCCO)C(=O)[C@]4(C)C2C(=O)O1 (stereo not given in full) | 0.0258 | -0.0973 | -1.56 | -0.249 | 0.864 | -0.262 | -0.138 | 0.0112 | -0.377 | -0.856 | -0.685 | 0.0185 (inactive) | -0.314 | 0.309 | 0.3 | 0.383 | -0.17 | -0.552 | -0.742 | -0.241
Cc1ccc(F)cc1S(=O)(=O)N[C@H]1CCN(Cc2ccc(OC(C)C)cc2)C1 | 1.34 | -3.4 | 0.379 | -0.781 | -1.43 | -0.187 | -0.0959 | -0.131 | 0.228 | -0.494 | -0.052 | -0.058 (inactive) | -0.0244 | -0.19 | 0.231 | 1.89 | 0.659 | 0.65 | 0.544 | -0.201
O=C(NCC(O)CO)C1N=C(c2ccc(OCCCO)cc2)N(c2ccccc2)O1 (stereo not given) | 1.08 | -0.95 | 0.48 | 0.0138 | -0.332 | -0.103 | -0.232 | -0.243 | 1.35 | 0.282 | -0.138 | -0.226 (inactive) | -0.0996 | 0.162 | 0.821 | 0.0043 | 1.04 | 1 | 0.157 | 0.53
O=C1C=C(c2ccccc2)C(=O)C2=C1CC([C@H]1Oc3ccccc3S(=O)(=O)N3CCC[C@@H]13)=CC2 | 0.529 | -3.98 | 0.0208 | 0.042 | -0.207 | -0.124 | -0.304 | -0.172 | 0.0279 | 0.0221 | 0.0895 | 0.506 (inactive) | -0.0918 | -0.0485 | -0.248 | -0.227 | -0.247 | 0.13 | 0.121 | 0.0457
